# Screening results as filed in PubChem BioAssay.
# BaF3 parental: parental Ba/F3 viability inhibition as JAK2V617F counter-screen | CellTiter-Glo ATP luminescence | inhibition, % at 5.6 µM | actives 1.1% (n = 220,000) | AID 1486;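 active means inhibition above a per-campaign cutoff, the mean inhibition of all tested compounds plus 3 SD, cut at about 27% in these data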;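 further: 0% = DMSO wells and 100% = JAK Inhibitor I control wells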
# IEC-6 cytotox: counter-screen for KLF5 inhibitors: cytotoxicity in IEC-6 cells; IEC-6 cytotoxicity, luminescence viability; inhibition, % at 5 µM; actives 0.78% (n = 290,000); AID 1825; in the data active means inhibition above about 22%;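 further: 0% = plate median of test compound wells and 100% = cytotoxic reference compound wells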
# Ba/F3 V617F tox: reduce viability of Ba/F3 cells dependent on JAK2V617F; Ba/F3 EpoR-JAK2V617F viability, ATP luminescence; inhibition, % at 5.6 µM; actives 1.1% (n = 220,000);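 active means inhibition above the campaign mean plus 3 SD over all tested compounds, cut at about 24% in these data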;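 further: cytokine-independent growth of Ba/F3 cells driven by EpoR plus mutant JAK2; 0% = DMSO-treated cells and 100% = JAK inhibitor I control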
# APP 5UTR inh: APP translation inhibition; SH-SY5Y APP 5'UTR-luciferase reporter, luminescence; inhibition, % at 2 µM; actives 0.82% (n = 190,000); AID 1285;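 active means inhibition above a set limit, derived from the sample mean plus 3 SD, cut at about 45% in these data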
# KLF5 inhibitor: inhibitors of KLF5 expression. AID 1700. inhibition, % at 5 µM. actives 0.23% (n = 290,000). DLD-1 KLF5 promoter-luciferase reporter, luminescence;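 active means inhibition above a per-plate limit of that plate's mean compound inhibition plus 3 SD, cut at about 60% in these data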;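 further: 0% = DMSO wells and 100% = LY294002 at 200 µM; higher means less KLF5 promoter-driven luciferase light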
# BaF3 tox 2: parental Ba/F3 viability inhibition for JAK2V617F counter-screen; inhibition, % at 5.6 µM; actives 31% (n = 580); shares compounds with Ba/F3 V617F tox; AID 1520; CellTiter-Glo luminescence; cells kept alive by added IL-3;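 active means cell growth inhibition above the hit limit set in the earlier mutant JAK2 cell screen, cut at about 27% in these data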;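 further: plate controls were DMSO-treated cells for no effect and JAK Inhibitor I control wells for full effect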
# JAK2V617F conf: confirmation: loss of viability in JAK2V617F-dependent Ba/F3 cells; shares compounds with Ba/F3 V617F tox; Ba/F3 EpoR-JAK2V617F viability, CellTiter-Glo luminescence; inhibition, % at 5.6 µM; actives 66% (n = 580);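 active means mean inhibition above the hit cutoff derived in the earlier primary screen, cut at about 25% in these data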;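 further: 0% = DMSO-treated cells and 100% = JAK inhibitor I control wells; higher means lower luminescence from reduced cell ATP and viability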
# * hit, by the source's call; . = no result given. Compounds with a hit are over-represented: about 1.9% of the library has one in this group of screens.
SMILES,BaF3 parental,IEC-6 cytotox,Ba/F3 V617F tox,APP 5UTR inh,KLF5 inhibitor,BaF3 tox 2,JAK2V617F conf
O=[N+]([O-])c1cc(Cl)cc(/C=N/NC(=S)Nc2ccc(S(=O)(=O)N3CCOCC3)cc2)c1O,0,-5,-2,.,-3,.,.
CC1CCC(C(C)C)C(OC(=O)C[n+]2cc(-c3ccc(Cl)cc3)n3c2CCC3)C1 (stereo unspecified),-2,6,0,.,-119,.,.
CCCCOc1ccccc1C1C(C(=O)OC)=CN(CC)C=C1C(=O)OC,26,13,29*,2,-30,30*,35*
COCCNC(=O)CN(C(=O)c1ccc(N2CCCC2)nc1)c1ccccc1,9,1,64*,2,-30,-4,-5
CC(=O)C1=C(c2ccccc2)N(C(C)=O)n2c(C)nnc2S1,6,-6,0,-15,-15,.,.
Cc1ccc(O)c(NC(=O)C2CCCCC2)c1,20,0,25*,.,-23,18,50*
Oc1ccc(/C=N/Nc2nccnc2Cl)c(O)c1,8,-3,32*,.,-13,71*,91*
CC(O)CNc1nc2ccccc2n1CC(=O)NC12CC3CC(CC(C3)C1)C2 (stereo unspecified),2,0,-3,-3,-23,.,.
CCCc1nc([N+](=O)[O-])c(S(=O)(=O)c2ccccc2)n1CC(C)C,4,13,29*,10,-16,-4,33*
COC(=O)C(C(=O)OC)C(C)C(C(=O)OC)C(=O)OC,12,-4,61*,16,4,-6,-6
O=C(CCl)NC(=O)NC12CC3CC(CC(C3)C1)C2,-11,-4,43*,-6,4,7,93*
Cc1ccccc1CS(=O)(=O)c1nnc([C@H](CC(C)C)NC(=O)OC(C)(C)C)o1,2,11,47*,36,-7,-2,55*
CN1CCN(C(=S)Nc2ccc(Cl)c(Cl)c2)CC1,17,-5,43*,22,-8,23,46*
Cc1cc(C)c(NC(=O)NC(=O)C(Cl)(Cl)Cl)c(C)c1,0,1,-2,3,-23,.,.
CCOC(=O)/C(=N\Nc1ccccc1)S(=O)(=O)c1ccccc1,7,6,1,10,-17,.,.
O=C(CCCOc1ccccc1)N1CCN(c2ccccc2)CC1,2,8,2,-24,-75,.,.
O=C(N/N=C/c1ccco1)C1CC1c1ccccc1 (stereo unspecified),8,5,3,2,22,.,.
O=C(C=C=Nc1ccccc1)C(=O)N=C=Cc1ccccc1,19,5,68*,.,-4,5,79*
O=c1cnc2ccccc2n1Cc1ccc(Br)cc1,.,10,.,.,-37,.,.
O=C(COC(=O)CNC(=O)c1ccc(Cl)cc1)Nc1cccc(S(=O)(=O)N2CCCC2)c1,-3,-2,0,.,-3,.,.
CCc1ccc(NC(=O)c2noc3c2CCc2ccccc2-3)cc1,24,3,61*,-1,-31,-3,-13
CC(Cn1nnc2ccccc21)C(=O)O (stereo unspecified),0,-1,-4,-7,-10,.,.
Cc1nc2c(-c3ccccc3)c(C)nn2c(C)c1CCC(=O)O,4,3,0,-2,2,.,.
OC(c1cc(-c2ccc(Cl)cc2)nc2ccccc12)C1CCCCN1 (stereo unspecified),2,34*,65*,.,-12,5,20
Cc1cccc(OCCC(=O)NCC(=O)Nc2cccc(C)c2C)c1,5,0,3,-2,7,.,.
SMILES,BaF3 parental,IEC-6 cytotox,Ba/F3 V617F tox,APP 5UTR inh,KLF5 inhibitor,BaF3 tox 2,JAK2V617F conf
C1=C(c2ccccc2)Nc2ccccc2N=C1c1ccccc1,1,3,102*,1,-92,-3,3
O=C(Nc1cc(Cl)ccc1O)C1CC(c2ccccc2Cl)=NO1 (stereo unspecified),.,0,.,.,19,.,.
O=C(c1nnsc1S(=O)(=O)c1ccc(Cl)cc1)N1CCOCC1,3,19,76*,38,29,45*,75*
COc1cccc(C(=O)COc2cccc(NC(=O)c3cccc([N+](=O)[O-])c3)c2)c1,10,3,42*,-4,1,-3,-10
CCn1c(SCC(=O)Nc2ccc(NC(C)=O)cc2)nc2c1c(=O)n(C)c(=O)n2C,.,5,.,.,-31,.,.
Clc1ccc(C2Nc3cccc4cccc(c34)N2)cc1Cl,.,-2,.,.,19,.,.
Cc1ccc(/C=[N+](\[O-])c2ccc(N(C)C)cc2)c2nsnc12,5,5,47*,61*,-51,-1,-3
COc1ccc(C2N=C(N)N=C(N)N2c2ccccc2OC)cc1OC (stereo unspecified),8,9,2,1,13,.,.
COC(CN(C(=O)CCl)C(C(=O)NC1CCCCC1)c1ccc(C)cc1)OC (stereo unspecified),5,4,91*,4,-6,1,17
CCOc1ccccc1N1CCN(Cc2cccc(OC)c2O)CC1,4,-1,40*,6,11,-6,4
Cc1ccc(C)c(Sc2ccc(NC(=O)CCl)cc2)c1,4,6,50*,60*,-14,7,86*
COc1ccccc1CNC(=O)CCNS(=O)(=O)c1ccc2[nH]c(=O)oc2c1,.,1,.,.,10,.,.
Oc1ccc(CN2CCC(Cc3ccccc3)CC2)c2cccnc12,0,-12,83*,58*,15,84*,98*
CCOC(=O)c1c(NC(=O)/C=C/C(=O)O)sc(C)c1-c1ccc(C(C)(C)C)cc1,17,0,28*,-5,-7,16,43*
NC(=O)c1oc2ccccc2c1NC(=O)c1ccc(F)cc1,0,5,-5,4,11,.,.
O=C(COc1cccc(NC(=O)c2cccc([N+](=O)[O-])c2)c1)c1ccc(F)cc1,8,1,-1,.,9,.,.
CC(C)c1ccc(NC2=CC(=O)CC(C)(C)C2)cc1,.,-6,.,.,-58,.,.
Cc1cc(C)cc(NC(=S)N=Nc2c(O)n(C)c3ccc(S(=O)(=O)N4CCOCC4)cc23)c1,-2,4,0,38,-11,.,.
CCCCCCCCCCCC(=O)NC1CCS(=O)(=O)C1 (stereo unspecified),0,1,70*,11,-24,-4,0
Cc1ccccc1Oc1cc(-n2ncc(Cl)c(Cl)c2=O)ncn1,9,-5,34*,95*,-20,100*,100*
Oc1c(C(Nc2nc3ccccc3s2)c2ccco2)ccc2cccnc12 (stereo unspecified),7,1,26*,68*,-7,35*,89*
COc1ccc(/C=N/Nc2cc(C)nc(-n3nc(C)cc3C)n2)cc1,5,6,1,-5,4,.,.
O=C(Cn1c(=O)n(-c2cccc(C(F)(F)F)c2)c(=O)c2sccc21)NCC1CCCO1 (stereo unspecified),.,4,.,.,4,.,.
Cc1c(C#N)sc2nc(-c3ccccc3)nc(N3CCCC3)c12,-1,7,95*,10,14,-5,-2
